Screens (PubChem BioAssay)
Mcl1-Noxa inh = Mcl-1/Noxa interaction inhibition. TR-FRET Mcl-1/Noxa peptide binding, 2 h. inhibition, % at 21.7 µM. actives 1.5% (n = 220,000);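 active = compounds that cut the protein-peptide binding signal by more than 50% relative to plate controls in a single-dose test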;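 also: His-tagged Mcl-1 with rhodamine Noxa BH3 peptide and terbium anti-His antibody; 0% = Mcl-1 plus Noxa peptide wells and 100% = peptide-only wells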
Bim-Mcl-1 = inhibitors of Bim-Mcl-1 interaction, human. Bead-based flow cytometry, Bim peptide-Mcl-1 binding. inhibition, % at 10 µM. actives 0.1% (n = 190,000). AID 1009; in the data active = inhibition above about 40%;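 also: 0% = no compound tracer wells and 100% = peptide blocker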
BCLXL inh = Bcl-xL (human) inhibition | GST-Bcl-xL / FITC-Bim BH3 peptide fluorescence polarization | AID 2129 | inhibition, % at 10.9 µM | actives 0.7% (n = 320,000);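 active = inhibition above the mean of all tested compounds plus 3 SD, cutoff set per campaign, cut at about 30% in these data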;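 also: 0% = DMSO wells and 100% = unlabeled Bim-BH3 peptide competitor; inhibitors lower millipolarization by displacing the labeled peptide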
Target sequence (Q07817 whole entry, looked up): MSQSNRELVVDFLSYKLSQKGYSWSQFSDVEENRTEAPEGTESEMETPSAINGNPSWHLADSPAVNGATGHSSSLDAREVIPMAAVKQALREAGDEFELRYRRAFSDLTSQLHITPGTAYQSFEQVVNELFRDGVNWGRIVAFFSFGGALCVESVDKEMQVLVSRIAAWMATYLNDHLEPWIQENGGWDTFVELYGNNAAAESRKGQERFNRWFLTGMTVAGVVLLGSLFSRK
GLD-1 TGE inh = GLD-1-TGE RNA interaction inhibition (C. elegans). Q17339. purified GLD-1 + fluorescein TGE RNA, fluorescence polarization. inhibition, % at 5.96 µM. actives 0.44% (n = 320,000);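 active = percent inhibition above a per-plate cutoff, the plate mean of test compounds plus 3 SD, cut at about 30% in these data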;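 also: 0% = DMSO wells with GLD-1 and probe and 100% = wells lacking GLD-1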
MCL1 BIM primary = inhibitors of human MCL1 binding to BIM-BH3 peptide. actives 0.68% (n = 320,000). Q07820. GST-MCL1 / FITC-Bim-BH3 fluorescence polarization. AID 2057. inhibition, % at 10.9 µM;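 active = inhibition above the mean inhibition of all tested compounds plus 3 SD, set per campaign, cut at about 40% in these data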;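 also: 0% = DMSO wells and 100% = unlabeled Bim-BH3 peptide control; higher means more loss of mP so more displacement of Bim peptide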
Mcl1 Bid PPI = disrupts binding of human Mcl-1 to Bid peptide; Q07820; TR-FRET Mcl-1/Bid-Dy647 peptide binding, 1536-well; inhibition, % at 21.7 µM; actives 0.97% (n = 220,000); AID 1021;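 active = compounds that cut the binding signal by more than half at the single screening dose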;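 also: His-tagged Mcl-1 with europium anti-His antibody binding Bid BH3 peptide; 0% = Mcl-1 plus peptide wells and 100% = peptide-only wells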
An asterisk follows results filed as active; nt = not tested or not shown. This is a sample that favours compounds with a hit; in the whole collection about 2.3% have one here.

SMILES | Mcl1-Noxa inh | Bim-Mcl-1 | BCLXL inh | GLD-1 TGE inh | MCL1 BIM primary | Mcl1 Bid PPI
CCN(CC)c1ccc(Nc2nc(N3CCOCC3)c3ccccc3n2)cc1 | 54.1* | 3.0 | 25.7 | 3.9 | 23.0 | 21.8
O=C(CN1C(=O)CC(c2ccccc2)Sc2ccccc21)NCC1CCCO1 (stereo unspecified) | 4.5 | -8.0 | -3.5 | 1.2 | -11.8 | 0.1
Cc1cccc(NC(=O)CCN2CCC(C(N)=O)CC2)c1 | nt | nt | 4.0 | 5.3 | -2.3 | nt
COc1ccccc1NS(=O)(=O)c1ccc(C(=O)OCC(=O)NCc2ccco2)cc1 | 54.9* | 0.0 | 0.3 | 8.3 | -11.0 | -22.7
O=C(Nc1cccc(/C=C/c2nc3ccccc3c(=O)[nH]2)c1)c1ccccc1Cl | -2.8 | nt | 1.1 | 0.2 | 4.3 | 9.7
CC(C)N1CCc2c(sc(NC(=O)c3cc4cc([N+](=O)[O-])ccc4s3)c2C(N)=O)C1 | 76.3* | 1.0 | nt | nt | nt | 35.1
COc1cccc(C(=O)NN2CC(O)=C(c3nc4ccccc4n3C)C2=N)c1 | 14.2 | 0.0 | 8.2 | -2.6 | 6.0 | -14.7
O=C(COC(=O)c1c2c(nc3ccccc13)CCN(Cc1ccccc1)C2)Nc1c(F)cccc1F | -1.9 | -3.0 | 34.4* | 38.8* | 40.8* | 9.6
COCCN(CC(=O)NC1CCCCC1)C(=O)/C=C/C(=O)c1ccc(OC)cc1O | 65.8* | -8.0 | nt | nt | nt | 32.8
CN1C2CCC1CC(NS(=O)(=O)c1cc(Cl)c(Cl)cc1Cl)C2 (stereo unspecified) | nt | nt | 1.9 | -5.2 | 16.0 | nt
O=C(NNc1c2ccccc2nc2ccccc12)c1ccc(Cl)cc1 | nt | nt | 2.9 | -10.9 | 8.4 | nt
COc1cc(-c2n[nH]c(=O)o2)cc(OC)c1OC | 3.0 | -2.0 | 2.4 | -7.2 | 3.9 | -25.7
CC1CN(C(=O)N2c3ccccc3Sc3ccccc32)CC(C)O1 (stereo unspecified) | 22.3 | -5.0 | 3.0 | 3.2 | -2.0 | -3.0
O=C(CCl)Nc1nc(-c2ccco2)c(-c2ccco2)s1 | 53.5* | 5.0 | 8.7 | -5.4 | 12.1 | -10.9
Clc1ccccc1CN1CCC(Cc2ccccc2)CC1 | 20.1 | -3.0 | 3.3 | 4.5 | 2.4 | 53.8*
CCN(CC)CCn1c(=O)n(-c2ccc(Cl)cc2)c(=O)c2c3c(sc21)CN(C)CC3 | 6.0 | nt | 35.4* | -40.6 | 36.5 | -16.4
Cc1onc(-c2c(Cl)cccc2Cl)c1C(N)=O | -2.6 | 0.0 | 4.9 | 4.7 | 12.5 | -7.9
Cc1ccc(N2C(=O)C3C(C2=O)C(C(=O)c2ccc(Cl)cc2)N2CCCC32)cc1 (stereo unspecified) | 8.9 | -3.0 | 73.3* | 46.2* | 72.2* | -9.4
CCC(CC)CN1C(Nc2ccccc2)=NC[C@@H]1CC(C)C | nt | nt | 3.3 | 3.1 | -4.1 | nt
Cc1ccccc1Nc1nnc(SCC(=O)c2ccc(O)cc2O)s1 | nt | nt | 5.0 | 2.6 | 8.0 | nt
CC(NC(=O)c1ccc2c(=O)n3c(nc2c1)CCC3)c1ccc(S(N)(=O)=O)cc1 (stereo unspecified) | nt | nt | 2.1 | -0.7 | -1.2 | nt
CC(C)(C)c1ccc(NC(=O)c2c(F)cccc2Cl)cc1 | -3.2 | nt | 4.1 | 9.4 | 3.8 | 5.2
CCCSc1cc(NCCOC(C)=O)c([N+](=O)[O-])c2nonc12 | -0.9 | -3.0 | 0.6 | 0.0 | 4.6 | -11.8
COC(=O)C(Cc1csc2ccc(Cl)cc12)NC(=O)c1ccc(Cl)cc1 (stereo unspecified) | 45.0 | nt | 3.1 | 1.9 | 8.5 | 81.7*
Cc1ccc(C(=O)NNC2=Nc3cccc4cccc2c34)cc1 | 67.1* | -5.0 | 0.2 | 6.3 | 0.1 | 19.8
O=C(N/N=C/c1ccc(O)cc1O)c1ccc(CN2C(=O)c3cccc4cccc2c34)cc1 | 77.7* | -1.0 | 0.1 | -9.1 | 7.5 | -45.9
